Measurements published in PubChem BioAssay (NCATS).
Active and inactive are the calls of the source. Calls come from the whole dose curve; as a rule, active = well fitted curve in the direction sought with a large enough effect; inconclusive = small, poorly fitted or top-dose-only effect, or effect the other way, or another doubt; inactive = no such curve, though single readings can be large or run the other way.

Experiment: qHTS of Nrf2 Activators: LOPAC Validation (AID 624149); note: 0% is about no effect
Settings: Nrf2/ARE reporter cell assay; series mostly up to 46.1 µM; activation: at the top concentration
From the text: Many diseases have some form of oxidative stress injury and ties to inflammation, causing a host of problems for the patient. The antioxidant response element (ARE) plays an important role in alleviating the harmful effects of oxidative stress. The antioxidant response element (ARE) is a transcriptional regulatory element involved in the activation of genes coding for a number of antioxidant proteins and detoxifying enzymes. These enzymes work in concert to protect tissues from oxidative insults and chemical toxicities in human hepatocytes and immune cells. The protective effects of ARE activation are primarily triggered through Nrf2 (NF-E2-related factor) binding to and activating AREs. It is known that Nrf2 controls the production of over 250 antioxidant and detoxification proteins (Hu et al., 2006), thereby protecting tissues by increasing cellular antioxidant content and suppressing inflammatory signaling pathways. The transcription factor Nrf2 is a central link between oxidative chemicals, such as phenolic antioxidants and electrophilic compounds, and the activation of ARE. Nrf2 levels are constitutively low as a consequence of its interaction with Keap1, which targets its degradation (Zipper and Mulcahy, 2002). Electrophiles react with key cysteine residues in Keap1, releasing Nrf2 and allowing its translocation to the nucleus. Once within the nucleus, Nrf2 complexes with coactivators such as p300, and binds to the AREs to induce gene transcription of cytoprotective enzymes, resulting in the prevention of toxicity. Activation of Nrf2 protects tissues by increasing cellular antioxidant content and suppressing inflammatory signaling pathways. Identifying novel and potent Nrf2 activators by using the AREc32 cell line to detect ARE activation by small molecules will lead to the identification and development of probes to study protective pathways in multiple tissues. These specific probes are essential to study the ARE pathway, and eventually to determine whether this pathway does activate genes that could protect against a host of diseases, including cardiovascular diseases, obesity, diabetes, Alzheimer's, and Parkinson's disease.
This project's aim is to identify novel and potent Nrf2 activators by using the AREc32 cell line to detect ARE activation by small molecules, which will lead to the identification and development of probes to study the ARE pathway.
NIH Chemical Genomics Center [NCGC]
NIH Molecular Libraries Probe Centers Network [MLPCN]
Assay Submitter (PI): Curtis Klaassen, University of Kansas Medical Center
5 uL of 1000 cells/well of AREc32_Fluc cells are seeded into 1536-well plate in OPTI-MEM medium with 5% FBS. The plates are incubated overnight at 37 deg C with 5% CO2. Then through pin tool transfer, 23 nL of compounds are added to each well before a 24 hr incubation at 37 deg C with 5% CO2. After the addition of 2.5 uL of Steady-Glo. the plates are kept at RT for 30 min, before they are read on the ViewLux

| Structure (SMILES) | activation |
| --- | --- |
| O=C(O)CP(=O)(O)O | 0.722% (inactive) |
| CC(=O)[C@]1(O)Cc2c(O)c3c(c(O)c2[C@@H](O[C@H]2C[C@H](N)[C@H](O)[C@H](C)O2)C1)C(=O)c1ccccc1C3=O | -1.47% (inactive) |
| C[N+](C)(C)CCOC(N)=O | 0.367% (inactive) |
| COc1ccc(CN(CCN(C)C)c2ccccn2)cc1 | 5.94% (inactive) |
| COCCOC(=O)C1=C(C)NC(C)=C(C(=O)OC(C)C)C1c1cccc([N+](=O)[O-])c1 (stereo not given) | -1.4% (inactive) |
| CC(C)(C)NCC(O)c1cc(O)cc(O)c1 (stereo not given) | -0.929% (inactive) |
| CC(N=C(NC#N)Nc1ccncc1)C(C)(C)C (stereo not given) | 0.711% (inactive) |
| Nc1ncn([C@@H]2O[C@H](CO)[C@@H](O)[C@H]2O)c(=O)n1 | -1.4% (inactive) |
| CCCCNc1c(C(=O)OCC)c(C)nc2c1cnn2CC | -2.29% (inactive) |
| O=C(O)CN(CCN(CC(=O)O)CC(=O)O)CCN(CC(=O)O)CC(=O)O | 0.361% (inactive) |
| COCCc1ccc(OCC(O)CNC(C)C)cc1 (stereo not given) | 0.835% (inactive) |
| CC(=O)OCC1=C(C(=O)O)N2C(=O)[C@@H](NC(=O)Cc3cccs3)[C@H]2SC1 | 7.55% (inactive) |
| Cc1cccc(C)c1NC(=O)C(C)N (stereo not given) | 0.671% (inactive) |
| CN1C(=O)CC[C@H]1c1cccnc1 | -2.32% (inactive) |
| CC(C)(C)c1ccc(C(=O)CCCN2CCC(OC(c3ccccc3)c3ccccc3)CC2)cc1 | -1.38% (inactive) |
| CC(=O)Nc1nnc(S(N)(=O)=O)s1 | 0.876% (inactive) |
| CCO/C([O-])=N/c1c[n+](N2CCOCC2)no1 | -1.28% (inactive) |
| NCCCNCCSP(=O)(O)O | 0.977% (inactive) |
| COC(=O)[C@H]1[C@H]2C[C@@H]3c4[nH]c5cc(OC)ccc5c4CCN3C[C@H]2C[C@@H](OC(=O)c2cc(OC)c(OC)c(OC)c2)[C@@H]1OC | 6.75% (inactive) |
| COC(=O)C1=C(C)NC(C)=C(C(=O)OC(C)(C)CN(C)CCC(c2ccccc2)c2ccccc2)C1c1cccc([N+](=O)[O-])c1 (stereo not given) | -1.18% (inactive) |

| Structure (SMILES) | activation |
| --- | --- |
| NC(Cc1ccc(Cl)cc1)C(=O)O (stereo not given) | -1.88% (inactive) |
| CN(C)CCCN1c2ccccc2Sc2ccc(C(F)(F)F)cc21 | -2.21% (inactive) |
| Brc1c(NC2=NCCN2)ccc2nccnc12 | -1.89% (inactive) |
| CCCC(C(=O)OCCN(CC)CC)(c1ccccc1)c1ccccc1 | 1.22% (inactive) |
| CCc1c(C)[nH]c2c1C(=O)C(CN1CCOCC1)CC2 (stereo not given) | -1.76% (inactive) |
| Cc1nc2ccccn2c(=O)c1CCN1CCC(C(=O)c2ccc(F)cc2)CC1 | 1.15% (inactive) |
| CN(C)CCCN1c2ccccc2Sc2ccccc21 | 4.23% (inactive) |
| CCN(CC)CCNC(=O)c1cc(S(C)(=O)=O)ccc1OC | -0.971% (inactive) |
| CN1C[C@H](C(=O)N[C@]2(C)O[C@@]3(O)[C@@H]4CCCN4C(=O)[C@H](Cc4ccccc4)N3C2=O)C[C@@H]2c3cccc4[nH]cc(c34)C[C@H]21 | -1.32% (inactive) |
| CCOC(=O)C1=C(C)NC(C)=C(C(=O)OC)C1c1cccc(Cl)c1Cl (stereo not given) | -1.99% (inactive) |
| COCC(=O)O[C@]1(CCN(C)CCCc2nc3ccccc3[nH]2)CCc2cc(F)ccc2[C@@H]1C(C)C | -1.54% (inactive) |
| CCC(=O)c1ccc2c(c1)N(CCCN(C)C)c1ccccc1S2 | -0.222% (inactive) |
| CCCN(CCC)C(=O)C(CCC(=O)O)NC(=O)c1ccccc1 (stereo not given) | 0.394% (inactive) |
| CCn1cc(C(=O)O)c(=O)c2cc3c(cc21)OCO3 | -0.24% (inactive) |
| CCn1ccnc1CC1COc2ccccc2O1 (stereo not given) | -0.666% (inactive) |
| N[C@@H](COP(=O)(O)O)C(=O)O | -1.84% (inactive) |
| c1cc(CN2CCCCC2)cc(OCCCNc2nc3ccccc3s2)c1 | -1.6% (inactive) |
| CN=C(NC#N)NCCSCc1nc[nH]c1C | -1.32% (inactive) |
| O=C(CCCN1CCC(O)(c2cccc(C(F)(F)F)c2)CC1)c1ccc(F)cc1 | -0.707% (inactive) |
| CCN1CCC[C@H]1CNC(=O)c1c(O)c(Cl)cc(Cl)c1OC | -0.975% (inactive) |
